Drawing on PubChem BioAssay (NCATS), this text covers Potency for 27 molecules.

Records with an inconclusive call do not appear. Values without a mark were called inactive. Activity calls are given as the source filed them. Calls come from the whole dose curve; as a rule, active = well fitted cell-killing curve with a large enough effect; inconclusive = small, poorly fitted or top-dose-only effect, or effect the other way; inactive = flat fitted curve, though single readings scatter.

Test in all cases: Primary qHTS to identify gynecologic anti-cancer compounds using libraries of approved drugs and bioactive compounds (AID 1345084); note: nearly all actives have a fitted effect of over 55% in size
A general note: Quantitative high-throughput screening tests each substance at several concentrations.

One assay relates to C33A. To be noted: Gynecologic cancer cell panel viability, ATPlite luminescence, 48 h; series mostly up to 57.5 µM. The method in brief:
(§1)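 Cell viability after 48 h drug treatment, ATPlite luminescence readout; five doses.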
Background: In ATP-based viability assays light output follows the ATP content of the culture.

The test system of a further assay is Es-2. As to conditions: Gynecologic cancer cell panel viability, ATPlite luminescence, 48 h; series mostly up to 57.5 µM. The method in brief: as §1
Another assay relates to HeLa. As to conditions: Gynecologic cancer cell panel viability, ATPlite luminescence, 48 h; series mostly up to 57.5 µM. In short, it runs like this: as §1
A further assay deals with Hek293T. As to conditions: Gynecologic cancer cell panel viability, ATPlite luminescence, 48 h, control line for the selectivity index; series mostly up to 57.5 µM. The method in brief: as §1
A further assay concerns JEG-3. As to conditions: Gynecologic cancer cell panel viability, ATPlite luminescence, 48 h; series mostly up to 57.5 µM. In short, it runs like this: as §1
A further assay deals with CASKI. As to conditions: Gynecologic cancer cell panel viability, ATPlite luminescence, 48 h; series mostly up to 57.5 µM. The method in brief:
as §1
Potency is the fitted concentration of half-maximal effect.

In the case of `COc1cc2ncnc(Oc3ccc(CC(=O)Nc4cnn(C(C)C)c4)cc3)c2cc1OC`, the Potency entry in the assay with C33A, in the assay on Es-2, in the assay with HeLa, in the assay with Hek293T and in the assay with JEG-3 was “inactive” throughout.

In the case of `CC1(C)SCCN(S(=O)(=O)c2ccc(Oc3ccncc3)cc2)[C@H]1C(=O)NO`, the Potency entry in the assay with C33A, with Es-2, with HeLa, in the assay on Hek293T and with JEG-3 was “inactive” throughout.

For the molecule `CN(C)CCC(CSc1ccccc1)Nc1ccc(S(=O)(=O)NC(=O)c2ccc(N3CCN(Cc4ccccc4-c4ccc(Cl)cc4)CC3)cc2)cc1[N+](=O)[O-]` (stereo not given), the Potency result with C33A, in the assay on Es-2, with HeLa, in the assay on Hek293T and with JEG-3 was “inactive” each time.

Turning to `N#Cc1ccc(O[C@@H]2c3ccccc3C[C@H]2N2CCC[C@@H](N)C2)c(Cl)c1`, the Potency result with C33A, with HeLa, in the assay on Hek293T and in the assay with JEG-3 was “inactive” each time.

For the molecule `Cc1c(NC(=O)c2cc3c(s2)CCCC3)cccc1-c1cn(C)c(=O)c(Nc2ccc(C3C(=O)N(C)CCN3C)cc2)n1` (stereo not given), the Potency result in the assay on C33A, in the assay with Es-2 and in the assay with Hek293T was “inactive” throughout.

For the molecule `Cc1c(OCc2cccc(-c3ccc(C(=O)O)cc3)c2)cc2c(c1C)C(=O)C(C1CCCC1)C2` (stereo not given), the Potency entry in the assay on C33A, in the assay on Es-2, with HeLa, in the assay with Hek293T and in the assay on JEG-3 was “inactive” each time.

`C=C1C(=O)O[C@@H]2C[C@H](C)[C@@H]3CC(=O)C(C)=C3C[C@H]12`: the Potency in the assay with C33A was 28.2 µM (active). Also, the Potency result with HeLa was “inactive”.

For the molecule `COc1cc2c(cc1-c1c(C)noc1C)ncc1[nH]c(=O)n(C(C)c3ccccn3)c12` (stereo not given), the Potency entry in the assay with C33A, with CASKI, in the assay on Hek293T and in the assay with JEG-3 was “inactive” throughout.

Consider `O=C(Nc1ccc2[nH]nc(-c3ccncc3)c2c1)[C@@H]1CCN(CC(=O)N2CCN(c3ccc(-c4ncccn4)cc3)CC2)C1`, for which the Potency result in the assay with C33A, in the assay on CASKI, in the assay on Hek293T and in the assay with JEG-3 was “inactive” throughout.

In the case of `O=c1cc(N2CCOCC2)nc2c3ccccc3ccn12`, the Potency entry with C33A, in the assay with Es-2, in the assay with HeLa, in the assay on Hek293T and with JEG-3 was “inactive” in each case.

With `CCN(CC)C(=O)c1ccc(Nc2nc(OCC3CCCCC3)c3[nH]cnc3n2)cc1`, the Potency entry with C33A, in the assay with Es-2, in the assay on Hek293T and in the assay on JEG-3 was “inactive” in each case. In the assay on HeLa, the Potency is 28.2 µM (active).

On to `CC(=O)Nc1nc(C)c(-c2nc(N3CCCC(O)C3)no2)s1` (stereo not given), for which the Potency result with C33A and with Es-2 was “inactive” throughout.

In the case of `CC(C)S(=O)(=O)Nc1ccc(F)c(C(=O)c2c[nH]c3ncc(-c4cccnc4)cc23)c1F`, the Potency entry in the assay with C33A, in the assay on CASKI, with Hek293T and with JEG-3 was “inactive” throughout.

`CC(C)(C)Sc1c(CC(C)(C)C(=O)O)n(Cc2ccc(Cl)cc2)c2ccc(OCc3ccc4ccccc4n3)cc12`: the Potency result with C33A, with Es-2, with HeLa, with Hek293T and in the assay on JEG-3 was “inactive” each time.

In the case of `Cc1nc(NC(=O)N2CCC[C@H]2C(N)=O)sc1-c1ccnc(C(C)(C)C(F)(F)F)c1`, the Potency result with C33A, in the assay with Es-2, in the assay with HeLa, in the assay with Hek293T and with JEG-3 was “inactive” in each case.

With `COCC(=O)NC/C=C/c1ccc2ncnc(Nc3ccc(Oc4ccc(C)nc4)c(C)c3)c2c1`, the Potency entry with C33A, in the assay on Es-2, in the assay with HeLa, with Hek293T and with JEG-3 was “inactive” in each case.

On to `COc1cc(N2CCC(O)CC2)ccc1Nc1nc(Nc2ccccc2S(=O)(=O)C(C)C)c2[nH]cnc2n1`, for which the Potency entry in the assay on C33A, in the assay on Es-2, in the assay with Hek293T and with JEG-3 was “inactive” throughout.

For the molecule `CCOc1cc(C(C)(C)C)ccc1C1=NC(C)(c2ccc(Cl)cc2)C(C)(c2ccc(Cl)cc2)N1C(=O)N1CCN(CCCS(C)(=O)=O)CC1` (stereo not given), the Potency entry with C33A, in the assay with Es-2, in the assay on HeLa, in the assay on Hek293T and with JEG-3 was “inactive” each time.

Consider `COC1CC(O[C@H]2CC[C@]3(C)C4CC[C@@]5(C)C(=O)[C@]4(CC[C@@H]3C2)CC[C@@H]5C2=CC(=O)OC2)OC(C)C1OC1OC(COC2OC(CO)C(O)C(O)C2O)C(O)C(O)C1O` (stereo not given in full), for which the Potency in the assay with C33A and in the assay on Es-2 was 2.82 µM (active) throughout.

Regarding `O=C(NCCCCCCCCNC(=O)C(Cl)Cl)C(Cl)Cl`, the Potency result with C33A, in the assay with Es-2, in the assay on HeLa, with Hek293T and in the assay with JEG-3 was “inactive” in each case.

Take `CCn1nc(C2CCN(C(=O)CCO)CC2)nc1-c1cnc(N)c(-c2nnc(C(C)(C)C)o2)n1`: the Potency entry in the assay on C33A, in the assay on Es-2, in the assay with HeLa, in the assay with Hek293T and in the assay on JEG-3 was “inactive” in each case.

For `CCCC(CCC)C(=O)Nc1ccn([C@@H]2O[C@H](CO)[C@@H](O)C2(F)F)c(=O)n1`, the Potency result in the assay on C33A, with HeLa, with Hek293T and with JEG-3 was “inactive” in each case.

As for `CCOc1ccc(Cc2nc(-c3c(C)nc4ccccn34)cs2)cc1`, the Potency was 0.355 µM (active) in the assay with C33A and 0.0891 µM (active) in the assay with Es-2.

`CCC1C(=O)N(C)c2cnc(Nc3ccc(C(=O)NC4CCN(C)CC4)cc3OC)nc2N1C1CCCC1` (stereo not given): the values for the Potency with C33A, in the assay with CASKI and with JEG-3 were 20 µM (active), 3.98 µM (active) and 28.2 µM (active), respectively.

Turning to `NC(=O)CCCSc1nc(N)nc(-c2c(Cl)cc3c4c(cccc24)COC3)n1`, the Potency with C33A is 0.891 µM (active). Besides, the Potency entry in the assay on HeLa is “inactive”.

Turning to `Nc1nc(NC2CC2)cc(-c2cccc(Cl)c2Cl)n1`, the Potency entry in the assay on C33A is “inactive”. Also, the Potency in the assay with HeLa is 20 µM (active).

In the case of `CC1(C(=O)Nc2ccc(F)nc2)CCCN1c1nc(Nc2cc(C3CC3)[nH]n2)c2cccn2n1` (stereo not given), the Potency entry in the assay with C33A and in the assay with Es-2 was “inactive” in each case. For the same molecule, the Potency with Hek293T was 5.01 µM (active).
